Assay in all cases: protein domain microarray probed with biotinylated miRNA; Domain array: 20 mM Tris-HCl pH 7.4, 200 mM KCl, 0.2 mM EDTA, 0.05% NP40, 2 ug/ul heparin, overnight 4 C. ORF array: PBS pH 7.0 with RNase inhibitor, 100 ng RNA; high values mean tight binding
Holding throughout (settings): ssRNA

Assay [1] concerns the target VIGILIN(1-5) (Homo sapiens, UniProt Q00341).
Assay [2] has as its target RBMX (Homo sapiens, UniProt P38159).
The target of assay [3] is T1, DUS2L (Homo sapiens, UniProt Q9NX74).
T1 sequence: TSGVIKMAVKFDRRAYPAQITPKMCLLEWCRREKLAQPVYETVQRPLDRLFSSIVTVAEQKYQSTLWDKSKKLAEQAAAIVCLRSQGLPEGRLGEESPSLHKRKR

For assay [4], the target named is T2, NFAT90(2)/ILF3 (Homo sapiens, UniProt Q12906).
T2 sequence: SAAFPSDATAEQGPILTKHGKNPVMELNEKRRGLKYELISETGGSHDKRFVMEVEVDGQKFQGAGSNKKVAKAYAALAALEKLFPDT

Assay [5] concerns the target IGF2BP3(1-2) (Homo sapiens, UniProt O00425).
The target of assay [6] is T3, STAU2(1-2) (Homo sapiens, UniProt Q9NUL3).
T3 chain: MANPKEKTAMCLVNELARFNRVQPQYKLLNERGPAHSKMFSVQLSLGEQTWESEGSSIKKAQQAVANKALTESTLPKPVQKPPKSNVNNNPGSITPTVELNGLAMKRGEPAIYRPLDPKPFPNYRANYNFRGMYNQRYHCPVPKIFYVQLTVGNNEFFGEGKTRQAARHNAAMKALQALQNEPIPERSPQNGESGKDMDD

Assay [7] addresses T4, RBM24 (Homo sapiens, UniProt Q9BX46).
T4 sequence: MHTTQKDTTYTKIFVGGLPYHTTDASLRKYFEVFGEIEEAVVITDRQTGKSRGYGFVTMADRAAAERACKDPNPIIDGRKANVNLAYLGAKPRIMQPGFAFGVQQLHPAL

Assay [8] concerns the target TNRC4(3) (Homo sapiens, UniProt Q5SZQ8).
The target in assay [9] is T5, YTHDF2 (Homo sapiens, UniProt Q9Y5A9).
T5 sequence: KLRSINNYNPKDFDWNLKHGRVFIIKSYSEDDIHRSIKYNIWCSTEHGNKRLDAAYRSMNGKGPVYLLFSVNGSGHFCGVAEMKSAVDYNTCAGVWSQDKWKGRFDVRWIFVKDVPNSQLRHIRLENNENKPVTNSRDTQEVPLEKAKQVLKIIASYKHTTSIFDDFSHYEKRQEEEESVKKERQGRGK

Assay [10] has as its target T6, RBM44 (Homo sapiens, UniProt Q6ZP01).
T6 sequence: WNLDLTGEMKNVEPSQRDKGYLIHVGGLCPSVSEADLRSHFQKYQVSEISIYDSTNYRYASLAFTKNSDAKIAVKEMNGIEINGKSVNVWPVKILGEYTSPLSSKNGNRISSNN

Assay [11] concerns the target T7, RBM7 (Homo sapiens, UniProt Q9Y580).
T7 sequence: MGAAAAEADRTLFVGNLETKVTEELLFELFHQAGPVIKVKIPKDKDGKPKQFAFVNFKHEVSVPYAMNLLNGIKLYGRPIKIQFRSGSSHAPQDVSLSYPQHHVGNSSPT

Assay [12] concerns the target T8, RNPC2 (Homo sapiens, UniProt Q14498).
T8 sequence: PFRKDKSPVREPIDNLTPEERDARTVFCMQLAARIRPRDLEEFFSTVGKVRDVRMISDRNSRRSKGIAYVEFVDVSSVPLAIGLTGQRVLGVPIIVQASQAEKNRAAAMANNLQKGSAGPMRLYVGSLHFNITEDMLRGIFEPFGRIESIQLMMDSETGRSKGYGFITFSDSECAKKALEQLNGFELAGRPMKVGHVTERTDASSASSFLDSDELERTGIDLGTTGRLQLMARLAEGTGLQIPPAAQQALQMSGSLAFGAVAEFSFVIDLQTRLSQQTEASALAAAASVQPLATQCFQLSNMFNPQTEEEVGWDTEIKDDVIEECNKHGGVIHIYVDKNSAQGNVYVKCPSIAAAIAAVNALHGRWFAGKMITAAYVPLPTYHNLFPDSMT

Assay [13] addresses T9, RBM12B(4) (Homo sapiens, UniProt Q8IXT5).
T9 sequence: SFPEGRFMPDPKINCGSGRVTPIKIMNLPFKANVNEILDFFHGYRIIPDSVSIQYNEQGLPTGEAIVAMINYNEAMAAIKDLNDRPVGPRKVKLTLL

The target in assay [14] is RED1(1)/ADARB1 (Homo sapiens, UniProt P78563).
Assay [15] deals with T10, SON (Homo sapiens, UniProt P18583).
T10 sequence: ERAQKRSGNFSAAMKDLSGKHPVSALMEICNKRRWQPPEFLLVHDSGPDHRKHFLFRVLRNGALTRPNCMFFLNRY

Assay [16] concerns the target KHDRBS1 (Homo sapiens, UniProt Q07666).
Assay [17] deals with RBM3 (Homo sapiens, UniProt P98179).
Chain of RBM3 (P98179 1-110): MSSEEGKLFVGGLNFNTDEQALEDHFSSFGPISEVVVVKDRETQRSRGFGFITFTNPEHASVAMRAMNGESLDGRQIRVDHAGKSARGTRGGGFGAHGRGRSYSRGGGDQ
Assay [18] concerns the target T11, YTHDF3 (Homo sapiens, UniProt Q7Z739).
T11 sequence: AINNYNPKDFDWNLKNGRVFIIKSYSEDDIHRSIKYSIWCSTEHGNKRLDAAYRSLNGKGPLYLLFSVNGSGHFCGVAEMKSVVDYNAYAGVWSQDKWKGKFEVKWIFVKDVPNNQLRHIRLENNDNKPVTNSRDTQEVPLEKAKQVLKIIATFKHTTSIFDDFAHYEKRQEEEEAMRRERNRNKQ

Assay [19] deals with T12, NOVA2(1-2) (Homo sapiens, UniProt Q9UNW9).
T12 sequence: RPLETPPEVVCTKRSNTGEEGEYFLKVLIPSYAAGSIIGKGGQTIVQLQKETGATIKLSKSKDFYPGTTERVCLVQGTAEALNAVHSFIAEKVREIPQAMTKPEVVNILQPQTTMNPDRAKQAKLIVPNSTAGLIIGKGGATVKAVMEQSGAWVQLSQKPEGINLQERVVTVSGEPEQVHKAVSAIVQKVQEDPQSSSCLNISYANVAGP

The target of assay [20] is T13, SFRS4 (Homo sapiens, UniProt Q08170).
T13 sequence: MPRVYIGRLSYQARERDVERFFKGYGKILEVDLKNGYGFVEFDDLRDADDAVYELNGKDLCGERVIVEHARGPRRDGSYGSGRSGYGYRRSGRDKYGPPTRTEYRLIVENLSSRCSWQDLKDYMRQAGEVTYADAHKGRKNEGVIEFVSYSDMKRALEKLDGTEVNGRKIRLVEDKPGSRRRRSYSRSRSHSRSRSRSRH

Chain of TNRC4(3) (Q5SZQ8 351-465): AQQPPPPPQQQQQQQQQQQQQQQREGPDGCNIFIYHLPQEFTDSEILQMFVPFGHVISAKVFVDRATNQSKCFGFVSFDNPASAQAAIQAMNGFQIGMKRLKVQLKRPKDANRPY
Chain of RBMX (P38159 1-110): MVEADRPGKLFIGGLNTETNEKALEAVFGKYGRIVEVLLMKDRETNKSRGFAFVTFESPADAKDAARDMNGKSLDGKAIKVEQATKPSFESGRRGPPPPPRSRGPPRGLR
Chain of IGF2BP3(1-2) (O00425 178-364): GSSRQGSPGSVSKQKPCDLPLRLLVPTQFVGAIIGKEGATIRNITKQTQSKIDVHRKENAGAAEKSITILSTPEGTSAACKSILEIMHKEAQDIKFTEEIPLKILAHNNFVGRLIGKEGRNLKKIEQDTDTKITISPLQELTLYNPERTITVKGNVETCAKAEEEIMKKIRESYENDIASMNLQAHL
Chain of VIGILIN(1-5) (Q00341 138-534): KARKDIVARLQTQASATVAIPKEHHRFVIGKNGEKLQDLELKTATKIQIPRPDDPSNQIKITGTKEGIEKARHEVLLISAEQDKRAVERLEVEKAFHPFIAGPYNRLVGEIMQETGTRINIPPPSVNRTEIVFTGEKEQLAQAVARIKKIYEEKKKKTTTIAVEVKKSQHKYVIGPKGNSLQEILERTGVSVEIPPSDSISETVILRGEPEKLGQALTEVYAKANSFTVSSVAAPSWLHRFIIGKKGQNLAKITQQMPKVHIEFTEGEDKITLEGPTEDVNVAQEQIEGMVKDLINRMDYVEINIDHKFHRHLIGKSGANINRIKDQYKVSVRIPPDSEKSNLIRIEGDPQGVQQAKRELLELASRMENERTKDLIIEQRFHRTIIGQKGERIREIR
Chain of KHDRBS1 (Q07666 85-210): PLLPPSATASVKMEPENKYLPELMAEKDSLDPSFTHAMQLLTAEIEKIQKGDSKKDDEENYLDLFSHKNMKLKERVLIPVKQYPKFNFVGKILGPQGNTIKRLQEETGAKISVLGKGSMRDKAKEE

With UGAGGUAGUAGGUUGUAUGGUU, the binding signal is 454 ± 17.2 fluorescence intensity in [1]; 571 ± 25 fluorescence intensity in [2]; 47.2 ± 5.46 fluorescence intensity in [3]; 27.3 ± 2.02 fluorescence intensity in assay [4]; 34.3 ± 8.59 fluorescence intensity in assay [5]; 74.1 ± 4.8 fluorescence intensity in assay [6]. For the same sequence, the binding signal in [7] came to 1340 ± 23.1 fluorescence intensity; in [8] it was 333 ± 23.4 fluorescence intensity; in [9], 72.2 ± 12.5 fluorescence intensity; in assay [10], 24.5 ± 2.6 fluorescence intensity; in assay [11] it was 45.27 ± 0.0778 fluorescence intensity; in assay [12] it was 43.3 ± 11.8 fluorescence intensity. For the same sequence, the binding signal is 62 ± 3.02 fluorescence intensity in assay [13]; 151 ± 4.54 fluorescence intensity in assay [14]; 23.9 ± 4.74 fluorescence intensity in assay [15]; 25.6 ± 0.417 fluorescence intensity in assay [16]; 1642 ± 12.9 fluorescence intensity in assay [17]; 117 ± 1.29 fluorescence intensity in assay [18]. In addition, the binding signal was 26.8 ± 4.61 fluorescence intensity in assay [19] and 206 ± 51.4 fluorescence intensity in assay [20].
With UGAGGUAGUAGGUUGUAUAGUU, the binding signal stood at 86.5 ± 26.5 fluorescence intensity in assay [1]; 216 ± 27.7 fluorescence intensity in assay [2]; 21.2 ± 1.65 fluorescence intensity in assay [5]; 596 ± 24 fluorescence intensity in [7]; 69.3 ± 14.8 fluorescence intensity in assay [8]; 20.7 ± 0.276 fluorescence intensity in assay [10]. Also, the binding signal in [11] came out at 22.1 ± 0.665 fluorescence intensity; in assay [14], 40.73 ± 0.318 fluorescence intensity; in assay [16] it was 22.6 ± 1.88 fluorescence intensity; in assay [17], 669 ± 18.7 fluorescence intensity; in assay [18], 30 ± 0.891 fluorescence intensity; in assay [20] it was 20.4 ± 3.62 fluorescence intensity.
With AGAGGUAGUAGGUUGCAUAGUU, the binding signal in assay [1] was found to be 173 ± 11.1 fluorescence intensity; in assay [2], 963 ± 66.7 fluorescence intensity; in assay [3], 25.82 ± 0.0919 fluorescence intensity; in assay [4], 21.9 ± 1.63 fluorescence intensity; in assay [5], 44.2 ± 2.91 fluorescence intensity; in assay [6], 53.6 ± 0.792 fluorescence intensity. Also, the binding signal in assay [7] amounted to 1891 ± 18.8 fluorescence intensity; in assay [8], 191 ± 21.4 fluorescence intensity; in assay [9], 38.4 ± 3.27 fluorescence intensity; in assay [11], 36.3 ± 3 fluorescence intensity; in [12], 27 ± 3 fluorescence intensity; in [13] it was 23.2 ± 2.64 fluorescence intensity. The binding signal in assay [14] was determined as 152 ± 6.66 fluorescence intensity; in assay [15], 20.1 ± 1.45 fluorescence intensity; in assay [16] it was 21.6 ± 3.36 fluorescence intensity; in assay [17], 2295 ± 10 fluorescence intensity; in assay [18], 60.7 ± 7.12 fluorescence intensity; in assay [19] it was 151 ± 5.8 fluorescence intensity. This sequence also gave a binding signal in assay [20] of 238 ± 11.7 fluorescence intensity.
Consider UGAGGUAGUAGGUUGUGUGGUU, for which the binding signal came out at 622 ± 17.6 fluorescence intensity in assay [1]; 721 ± 26 fluorescence intensity in assay [2]; 76.1 ± 2.55 fluorescence intensity in assay [3]; 45.6 ± 4.09 fluorescence intensity in assay [4]; 61.2 ± 7.31 fluorescence intensity in assay [5]; 148.7 ± 0.905 fluorescence intensity in assay [6]. In addition, the binding signal amounted to 1780 ± 28.1 fluorescence intensity in assay [7]; 324 ± 34.8 fluorescence intensity in assay [8]; 90.3 ± 14.1 fluorescence intensity in assay [9]; 50.2 ± 0.997 fluorescence intensity in [11]; 80.9 ± 8.52 fluorescence intensity in [12]; 50.1 ± 2.09 fluorescence intensity in assay [13]. In addition, the binding signal worked out at 230 ± 23.8 fluorescence intensity in assay [14]; 24.3 ± 4.36 fluorescence intensity in [15]; 28.3 ± 5.26 fluorescence intensity in assay [16]; 1550 ± 33.7 fluorescence intensity in [17]; 129 ± 9.2 fluorescence intensity in assay [18]; 40.2 ± 2.14 fluorescence intensity in assay [19]. In addition, the binding signal in [20] is 339 ± 8.46 fluorescence intensity.
Consider CAGUGCAAUGAUGAAAGGGCAU, for which the binding signal was 156 ± 8.85 fluorescence intensity in [1]; 686 ± 37.1 fluorescence intensity in [2]; 23 ± 0.905 fluorescence intensity in assay [4]; 43.1 ± 3.58 fluorescence intensity in assay [5]; 39.2 ± 1.2 fluorescence intensity in [6]; 1450 ± 56.8 fluorescence intensity in assay [7]. In addition, the binding signal is 85.6 ± 1 fluorescence intensity in assay [8]; 30.8 ± 0.523 fluorescence intensity in [9]; 21.2 ± 0.735 fluorescence intensity in assay [10]; 34 ± 2.81 fluorescence intensity in assay [11]; 38.8 ± 4.95 fluorescence intensity in assay [13]; 67.57 ± 0.354 fluorescence intensity in assay [14]. For the same sequence, the binding signal turned out to be 25.1 ± 9.81 fluorescence intensity in assay [16]; 1390 ± 40.6 fluorescence intensity in assay [17]; 52.8 ± 5.03 fluorescence intensity in [18]; 71.4 ± 9.69 fluorescence intensity in assay [19]; 236 ± 1.78 fluorescence intensity in assay [20].
Regarding UAGCUUAUCAGACUGAUGUUGA, the binding signal in assay [1] was 20.4 ± 2.57 fluorescence intensity; in [2] it was 71.4 ± 18 fluorescence intensity; in assay [6], 20.4 ± 2.26 fluorescence intensity; in [7] it was 1720 ± 109 fluorescence intensity; in [8] it was 25 ± 0.665 fluorescence intensity; in [17], 409 ± 132 fluorescence intensity.
